# Source: PubChem BioAssay AID485313 (National Center for Advancing Translational Sciences (NCATS), 2010)
# The whole screen tested about 320,000 compounds, of which about 7,600 (2.4%) were called active. Roughly 3% stayed inconclusive and do not appear here. Shown is part of a subset that was picked to be rich in actives. A number with no mark means an inactive call. Calls follow the shape of the dose curve; as a rule, active = well fitted activation curve with a large enough effect; inconclusive = small, poorly fitted or top-dose-only effect; inactive = no such curve, though single readings can be large or run the other way.
# Experiment: qHTS Assay for NPC1 Promoter Activators; also: nearly all actives have a fitted effect of over 60% in size;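 as to activation: reporter is driven by a mutant NPC1 promoter; % of control where 0% means no effect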
# Conditions: Huh7 NPC1 promoter luciferase reporter, 24 h; series mostly up to 9.22 µM; activation: at the top concentration
# In short: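 Compounds in DMSO were transferred onto Huh7 NPC1-luciferase reporter cells pre-incubated 2 h; after 24 h at 37 °C, Amplite reagent was dispensed and luminescence recorded 10 min later.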
# Potency is read from the fitted curve at half-maximal effect.
SMILES,activation [%],Potency
Cc1nc2cc(NC(=O)NCc3ccccc3)ccc2o1,25.1,
O=C(CSC(=S)N1CCCCC1)c1c(F)cccc1F,,1.12 µM (active)
O=C(NCc1cccnc1)c1nc(-c2cccs2)no1,10,
CCCN(CC(=O)Nc1ccccc1C)C(=O)c1ccc2[nH]c3c(c2c1)CC(C)CC3 (stereo unspecified),-1.21,
Cc1ccsc1C(=O)OCC(=O)Nc1cccc(F)c1,7.29,
Cc1ccc(C)c(NC(=S)NNC(=O)c2csc(C)c2)c1,-1.13,
Cc1cccc(C(=O)c2cccc(C)c2)c1,-0.639,
O=C(Nc1ccc(NC(=O)c2cccs2)cn1)c1ccco1,,0.316 µM (active)
NC(=O)Cc1ccc2sc(-c3ccccc3)nc2c1,,3.55 µM (active)
CC(NC(=O)Nc1cccc([N+](=O)[O-])c1)c1ccc2c(c1)OCO2 (stereo unspecified),-3.91,
Cc1ccccc1NC(=O)Cc1nc(COC(=O)c2cccnc2Cl)cs1,-1.43,
O=S(=O)(NCc1ccccc1Br)c1ccccc1Br,0.992,
CCN(CC)S(=O)(=O)c1ccc(C)c(NC(=O)COc2ccc(Br)cc2Cl)c1,-4.98,
COc1ccc(/C=N/Nc2nc3ccccc3c(=O)[nH]2)cc1,,3.16 µM (active)
CCCCCCCCC(=O)NCCOc1ccccc1,-1.35,
CCOc1ccc(NC(=O)CN(C)C(=O)CSc2ccccc2)cc1OCC,-2.46,
S=C1NC(c2ccccc2)=NCN1c1ccc(Br)cc1,11.1,
Cc1cccc(NC(=O)Nc2ccc3c(c2)OCO3)n1,,1.78 µM (active)
Cc1nn2c(=O)cc(COC(=O)c3ccc(NC(=O)C(C)(C)C)cc3)nc2s1,-1.52,
COc1ccccc1CNC(=O)COC(=O)c1sc(C)nc1C,-2.69,
CCC(C)N(C(=O)CSc1ncnc2c1cnn2-c1ccccc1)C1CCS(=O)(=O)C1 (stereo unspecified),-1.19,
CNS(=O)(=O)c1ccc(C(=O)NCC(=O)NCCc2ccc3c(c2)OCCO3)cc1,0.876,
Cc1cccc(-c2nc(Nc3ccc(O)cc3)c3ccccc3n2)c1,-1.56,

SMILES,activation [%],Potency
c1ccc(-n2nc3ccccc3n2)cc1,-1.19,
CC(NC(=O)CN(C)S(=O)(=O)c1ccc(F)cc1)C1CC2CCC1C2 (stereo unspecified),6.05,
COc1ccc(/C=N/Nc2ccccc2C(=O)O)cc1,,0.0891 µM (active)
CCCCN(C(=O)C(CCSC)N1C(=O)c2ccccc2C1=O)c1c(N)n(CCC)c(=O)[nH]c1=O (stereo unspecified),-1.59,
CCOC(=O)N1CCN(C(=O)COc2ccc3oc4c(c3c2)CCCC4)CC1,0.817,
NC(=O)c1cc2ccccc2o/c1=N/NC(=O)c1cccc(F)c1,19.3,
Nc1ccc(-c2nnc(-c3ccccc3)o2)cc1,,3.16 µM (active)
CCOc1ncccc1C(=O)OCC(=O)c1c[nH]c2ccccc12,11.7,
CCS(=O)(=O)n1nc(-c2ccc(OC)cc2)nc1SC,27.4,
CCCCOc1ccc(-c2nnc(-c3ccco3)o2)cc1,,1.58 µM (active)
COc1nc(N(C)C)nc(N2CC(=O)N(CCNS(=O)(=O)c3ccc(C)cc3)C2=N)n1,2.87,
CN(C(=O)COC(=O)Cn1cnc2c1c(=O)n(C)c(=O)n2C)C1(C#N)CCCCC1,-0.17,
O=C(Nc1ccon1)c1nc[nH]c1C(=O)NCc1ccccc1,0.0628,
CCc1nc(SCC(=O)NNC(=O)c2ccc(C)cc2)c2ccccc2n1,1.99,
O=C(CSc1ncnc2sccc12)N1CCN(C(=O)c2cccs2)CC1,0.722,
CCN(CC(=O)Nc1cc(Cl)ccc1C)C(=O)CSCc1ccccc1,-2.25,
CC[C@H](C)C(=O)N[C@H]1CCCN1C(=O)/C=C/c1ccccc1,-1.89,
O=C(c1cn(-c2ccccc2)nc1-c1cccnc1)N1CCN(S(=O)(=O)c2ccccc2F)CC1,-2.08,
COc1ccc(C(=O)Nc2ccc(F)cc2F)cc1,,3.16 µM (active)
Nc1c(N(CCCO)C(=O)C2CCCC2)c(=O)[nH]c(=O)n1Cc1ccccc1,0.384,
COc1cc(OC)cc(-c2c(-c3cccs3)c3cc(-c4ccc(OC)nc4)ccc3n2C)c1,2.03,
CC(=O)c1sc(N)nc1C,-6.08,
CSc1nnc2ccc(-c3ccc(C)cc3)nn12,-3.85,

SMILES,activation [%],Potency
COc1ccc(N2C(=O)CCC(C(=O)Nc3ccccn3)C2c2ccc(OC)c(OC)c2)cc1 (stereo unspecified),0.515,
CCN(CC(=O)Nc1c(F)cccc1F)C(=O)c1cnc(C)cn1,-3,
COc1ccc(S(=O)(=O)N2CCN(C(C)C(=O)Nc3ccc(C(C)C)cc3)CC2)cc1 (stereo unspecified),-1.01,
CN(CCOc1ccccc1)C(=O)c1cc(COc2c(F)cccc2F)on1,-0.673,
COc1ccccc1-n1cnc2cc(C(=O)NCC3CCCO3)ccc21 (stereo unspecified),1.81,
Cc1ccc(-c2noc(CSc3nnc(-c4cccs4)n3C)n2)cc1,6.05,
CCN1C(=O)[C@@H]2[C@@H](c3ccc(-c4cccc(Cl)c4)cc3)N3CCC[C@@]3(C(=O)OC)[C@@H]2C1=O,-0.11,
COc1ccc(Cl)cc1NC(=O)COc1ccc2c(c1)OCO2,-1.02,
COCCn1c(C)cc(C(=O)COC(=O)CNC(=O)c2ccco2)c1C,-2.34,
Cc1cc2c(=O)n(C)c(SCC(=O)c3cc4ccccc4o3)nc2s1,0.344,
CCOc1cc(NC(=O)Nc2ccccc2)c(OCC)cc1NC(=O)CC,-0.529,
Cc1ccsc1C(=O)N/N=C/c1ccc([N+](=O)[O-])cc1,,3.98 µM (active)
COc1ccc(Cn2c(=S)[nH]c3cc(C(=O)N4CCCCC4)ccc3c2=O)cc1,13.8,
Cc1ccc(-n2c(C)cc(C(=O)CN3C(=O)C(=O)N(C4CCCC4)C3=O)c2C)cc1,1.5,
COc1cc2ccccc2cc1C(=O)Nc1ccc(NC(=O)c2cccs2)cc1,-3.43,
Cc1c(NC(=O)Nc2ccccc2)cccc1[N+](=O)[O-],0.25,
CC(NCC(=O)Nc1ccccc1C(=O)NC1CC1)c1ccccc1Cl (stereo unspecified),-0.509,
CCC(=O)NC(=Nc1nc2ccccc2s1)NC(=O)CC,,1.26 µM (active)
COC(=O)C1=CO[C@@H](O[C@@H]2O[C@H](CO)[C@@H](O)[C@H](O)[C@H]2O)C2C1C[C@H](O)[C@@H]2C (stereo partly specified),-0.388,
CC(NCc1ccccc1OC1CCCC1)c1ccccc1 (stereo unspecified),-1.56,
O=C(c1cc(-c2cccs2)on1)N1CCCCC1,,1 µM (active)
Cc1cccc(C)c1NC(=O)COC(=O)c1c(C)nn(-c2ccccc2)c1C,-0.881,
COC(=O)CSc1nc2ccccc2c(=O)n1Cc1ccccc1,3.25,

SMILES,activation [%],Potency
CCc1nnc(NC(=O)c2cc(S(=O)(=O)N3CCCCC3)ccc2C)s1,-2.65,
Cc1cc([N+](=O)[O-])ccc1NC(=O)C1CCCO1 (stereo unspecified),0.298,
CC(=O)c1sc(NC(=O)c2ccc(C)cc2)nc1C,,1.58 µM (active)
CCS(=O)(=O)Nc1ccc(C(=O)NCCSc2ccccc2)cc1,29.6,
CCOc1ccc(-n2c(SCC(N)=O)nnc2-c2ccco2)cc1,1.18,
COc1ccccc1OCC(=O)OCc1cc(-c2ccco2)on1,-0.0859,
Cc1cc(C(=O)Nc2nnc(C3CC3)s2)c(C)s1,,3.55 µM (active)
CCn1c(NC(=O)c2nn(C)cc2Br)nc2ccccc21,0.149,
O=C(Nc1ccc(O)cc1)c1ccc(NC(=O)c2ccco2)cc1,23.2,
CN(C)c1ccc(-c2nnc(-c3cccnc3)o2)cc1,,1.12 µM (active)
Cc1ccc(-c2nc3c(cnn3-c3ccccc3)c(=O)o2)cc1,-2.25,
COc1ccc(C(=O)Cc2cnn(-c3ccccc3)c2)c(O)c1,,2.51 µM (active)
O=[N+]([O-])c1cc(Br)c(O)c(/C=N/Nc2nc3ccccc3s2)c1,-6.54,
Cc1ccc(-n2ncc3c(Nc4cccc(C(=O)O)c4)ncnc32)cc1,,0.794 µM (active)
CC(=O)CCC(=O)c1ccc2ccccc2c1,8.66,
O=C(/C=C/c1ccccc1[N+](=O)[O-])OCC(=O)N1CCCC1,10.4,
O=C(Nc1ccc(Br)cn1)c1ccc([N+](=O)[O-])cc1Cl,,2 µM (active)
CCOC(=O)c1cn[nH]c1NC(=S)Nc1ccccc1,,2.82 µM (active)
O=C(NCCCNC(=O)c1ccccc1Cl)c1cnccn1,-0.803,
Cc1cnc(CN(C)C(=O)C2CCC(=O)N(CCc3cccc(F)c3)C2)[nH]1 (stereo unspecified),-4.93,
CC(=O)NCCC(=O)Nc1cc(S(=O)(=O)N2CCCCC2)ccc1Oc1cccc(C)c1,-0.163,
Cc1cc(/C=C2/NC(=O)NC2=O)c(C)n1-c1cccnc1,1.57,
CC(=O)NC12CC3CC(C1)CC(C(=O)N1CCN(S(=O)(=O)c4cccs4)CC1)(C3)C2,-1.34,

SMILES,activation [%],Potency
Cn1c(SCC(=O)Nc2ccc(N3CCOCC3)cc2)nnc1C(F)(F)F,21.8,
O=c1ccc2c(-c3ccccc3S(=O)(=O)O)c3ccc(O)c(O)c3oc-2c1O,-7.8,
COc1ccccc1C(=O)Nc1ccc(C)c(S(=O)(=O)N2CCCCC2)c1,-2.07,
CC1CC1C(=O)OCC(=O)Nc1cccc(F)c1 (stereo unspecified),-0.27,
CN1CCN(c2ccc(NC(=O)c3ccc4c(c3)OCCO4)cc2Cl)CC1,,3.55 µM (active)
Cc1ccc(/C(N)=N/OC(=O)COc2ccc(Cl)c(C)c2)cc1,-3.15,
CSc1ncccc1C(=O)Nc1nc2ccc(F)cc2s1,,0.126 µM (active)
COc1ccc(OC)c(/C=C/C(=O)c2ccc3c(c2)OCO3)c1,18.9,
COc1ccc(Cn2c(O)c(/C=C3/C=CC=N3)c(=O)[nH]c2=O)cc1,3.01,
COc1ccc(C(=O)Nc2ccc(N3CCC(C)CC3)cc2)cc1Br,-3.95,
CCOc1ccccc1NC(=O)Cc1cccs1,-7.01,
COc1ccc(C2=NOC(COC(=O)c3ccc4ccccc4n3)C2)cc1 (stereo unspecified),1.95,
COc1ccc(OCCCC(=O)NCCc2ccccc2)cc1,0.654,
Cc1ccc(CNC(=O)c2cccc3c2C(=O)c2ccc(N4CCC(C)CC4)cc2S3(=O)=O)cc1,13.2,
C=CCC(NC(=O)Cc1ccccc1)C(=O)NCCC (stereo unspecified),0.87,
O=C(NC1CCCCCC1)C1CCN(C(=O)c2ccc(Cl)cc2)CC1,-1.36,
O=C(CCNC(=O)c1ccc(Br)cc1)NCC(c1ccco1)N1CCCCC1 (stereo unspecified),-0.553,
COC(=O)[C@@H]1CCCN1C(=O)c1cc(COc2cccc3cccnc23)on1,-2.83,
O=C(CSc1ncnc2c1nnn2Cc1ccc(F)cc1)NC1CCCC1,-10.9,
